Records with an inconclusive call do not appear. The source made the active and inactive calls. Unless noted, calls follow the shape of the dose curve; as a rule, active = well fitted curve in the direction sought with a large enough effect; inconclusive = small, poorly fitted or top-dose-only effect, or another doubt; inactive = no such curve, though single readings can be large; an effect the other way counts as inactive or inconclusive. Where only a bound is given, the exact number is not on record here.

Assay [1] has as its target Tyrosyl-DNA phosphodiesterase 1 (Homo sapiens) (UniProt Q9NUW8). In words: Confirmation Assay for Inhibitors of Tyrosyl-DNA Phosphodiesterase (TDP1) (AID 489007). Also: potency is read from the fitted curve at half-maximal effect; nearly all actives have a fitted effect of over 40% in size. The note with it: recombinant human TDP1 enzymatic activity, dose-response. The gist of the method:
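Loss of AlphaScreen signal reports Tdp1 cleavage of a dual-labelled DNA substrate. Conditions: 1 nM E. coli-derived enzyme, 15 nM substrate, 15 min compound preincubation, 5 min reaction, 10 min bead incubation, all at room temperature.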

Assay [2] addresses Rap guanine nucleotide exchange factor 3 (Homo sapiens) (UniProt O95398). Description: Confirmatory qHTS for agonist of cAMP-regulated guanine nucleotide exchange factor 3 (EPAC1) (AID 1645881).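 Also: EPAC1 catalysed release of BODIPY-GDP from Rap1B seen as fluorescence loss; 100% = effect of cAMP agonist control; nearly all actives have a fitted effect of over 75% in size.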
Assay [3] concerns the target Rap guanine nucleotide exchange factor 4 (Homo sapiens) (UniProt Q8WZA2). In words: Confirmatory qHTS for agonist of cAMP-regulated guanine nucleotide exchange factor 4 (EPAC2) (AID 1645884).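 Also: nucleotide exchange releases bodipy-GDP from Rap1 and this lowers its fluorescence; nearly all actives have a fitted effect of over 65% in size.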 Also: potency is read from the fitted curve at half-maximal effect. On the technique in general: Quantitative high-throughput screening tests each substance at several concentrations.
For assay [4] the target is unchanged. In words: Confirmatory qHTS for antagonist of cAMP-regulated guanine nucleotide exchange factor 4 (EPAC2) (AID 1645885). Also: nearly all actives have a fitted effect of over 25% in size.
For assay [5], the target named is Rap guanine nucleotide exchange factor 3 (Homo sapiens) (UniProt O95398). In words: Counterscreen qHTS for antagonist of cAMP-regulated guanine nucleotide exchange factor 3 (EPAC1) (AID 1645888).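 Also: fluorescence loss as bound BODIPY-GDP is released from Rap1B; % of control where 0% means no effect.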 The gist of the method: (§1)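 Rap1B–BODIPY-GDP (250 nM) with 50 uM GDP; compounds pin-transferred to 9.74 nM–152 uM final (activator) or from 7.32 nM upwards (inhibitor). Fluorescence Ex/Em 480/540 nm read at 5 and 30 min, then after adding cAMP or buffer, at room temperature.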
Chain of Rap guanine nucleotide exchange factor 3 (Homo sapiens) (O95398 whole entry, looked up): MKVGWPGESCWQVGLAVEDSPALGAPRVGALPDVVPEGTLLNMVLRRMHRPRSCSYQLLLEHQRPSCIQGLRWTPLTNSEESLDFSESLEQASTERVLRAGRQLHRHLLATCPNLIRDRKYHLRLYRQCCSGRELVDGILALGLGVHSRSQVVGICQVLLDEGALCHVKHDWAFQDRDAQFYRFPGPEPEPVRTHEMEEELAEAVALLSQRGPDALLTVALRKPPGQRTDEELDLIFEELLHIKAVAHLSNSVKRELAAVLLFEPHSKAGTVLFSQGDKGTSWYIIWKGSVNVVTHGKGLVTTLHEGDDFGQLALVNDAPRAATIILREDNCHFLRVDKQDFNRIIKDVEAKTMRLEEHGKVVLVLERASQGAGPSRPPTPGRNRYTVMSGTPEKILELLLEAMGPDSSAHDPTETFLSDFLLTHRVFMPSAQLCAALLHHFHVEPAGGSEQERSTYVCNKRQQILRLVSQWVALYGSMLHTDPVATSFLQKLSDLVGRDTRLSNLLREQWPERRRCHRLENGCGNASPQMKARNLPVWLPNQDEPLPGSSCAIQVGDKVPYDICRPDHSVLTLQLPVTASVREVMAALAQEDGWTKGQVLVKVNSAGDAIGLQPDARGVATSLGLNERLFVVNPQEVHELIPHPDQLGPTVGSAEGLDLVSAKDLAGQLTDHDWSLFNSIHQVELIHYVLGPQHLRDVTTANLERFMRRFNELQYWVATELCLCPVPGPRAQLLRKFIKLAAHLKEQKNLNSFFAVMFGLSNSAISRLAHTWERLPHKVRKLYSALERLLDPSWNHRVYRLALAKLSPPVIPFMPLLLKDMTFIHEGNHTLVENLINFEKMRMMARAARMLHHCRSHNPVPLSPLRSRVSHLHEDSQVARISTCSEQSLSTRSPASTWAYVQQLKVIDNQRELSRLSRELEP

In assay [6] the target is Tumor susceptibility gene 101 protein (Homo sapiens) (UniProt Q99816). Description: qHTS Assay for Iinhibitors of HIV-1 Budding by Blocking the Interaction of PTAP/TSG101: Hit Validation (AID 651600). Also: potency is read from the fitted curve at half-maximal effect; nearly all actives have a fitted effect of over 70% in size. In short, it runs like this: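 FITC-PTAP peptide (50 nM final) binding to Tsg101 binding domain (10 uM final) was measured by polarization after 20 min at r.t. with compounds, in 10 mM HEPES pH 7.5 buffer with 0.15 M NaCl and 0.01% Tween 20.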
Chain of Tumor susceptibility gene 101 protein (Homo sapiens) (Q99816 whole entry, looked up, the tested form may be a part): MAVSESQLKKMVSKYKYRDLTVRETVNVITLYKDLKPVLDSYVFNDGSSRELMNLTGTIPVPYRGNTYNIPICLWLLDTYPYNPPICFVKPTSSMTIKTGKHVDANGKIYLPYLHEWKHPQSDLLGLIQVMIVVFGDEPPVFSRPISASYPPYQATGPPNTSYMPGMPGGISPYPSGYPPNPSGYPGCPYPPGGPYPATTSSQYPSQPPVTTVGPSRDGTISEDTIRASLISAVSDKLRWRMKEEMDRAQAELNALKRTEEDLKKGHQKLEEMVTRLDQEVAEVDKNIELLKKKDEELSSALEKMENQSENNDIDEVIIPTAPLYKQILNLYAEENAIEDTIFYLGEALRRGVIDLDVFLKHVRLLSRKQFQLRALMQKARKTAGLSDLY

Assay [7] is described as follows: NFAT Signaling Pathway (AID 444; active = well fitted curve in either direction with a large enough effect, not every such curve was filed as active;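 also: carbachol stimulus at about its EC50 of 1 µM final; % is scaled to controls: 0 for no effect and ±100 for the full control effect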). The note with it: Jurkat NFAT-bla M1, carbachol, beta-lactamase ratio, 5 h. In short, it runs like this: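 Jurkat cells with NFAT-driven β-lactamase reporter and co-expressed M1 receptor, stimulated with carbachol (final 1 uM, ~EC50), compound titration, 5 h at 37 °C. CCF4 loaded 1 h at RT; 460/530 nm ratio gave %activity and AC50.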

The target in assay [8] is Glucocorticoid receptor (Homo sapiens) (UniProt P04150). Description: GR-GFP Redistribution (AID 450;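 active = compounds whose dose series gives a full or clear partial fitted curve of increased nuclear translocation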; also: potency is read from the fitted curve at half-maximal effect). Particulars: U2OS GR-GFP nuclear translocation, laser cytometry, 2 h.
Chain of Glucocorticoid receptor (Homo sapiens) (P04150 whole entry, looked up, the tested form may be a part): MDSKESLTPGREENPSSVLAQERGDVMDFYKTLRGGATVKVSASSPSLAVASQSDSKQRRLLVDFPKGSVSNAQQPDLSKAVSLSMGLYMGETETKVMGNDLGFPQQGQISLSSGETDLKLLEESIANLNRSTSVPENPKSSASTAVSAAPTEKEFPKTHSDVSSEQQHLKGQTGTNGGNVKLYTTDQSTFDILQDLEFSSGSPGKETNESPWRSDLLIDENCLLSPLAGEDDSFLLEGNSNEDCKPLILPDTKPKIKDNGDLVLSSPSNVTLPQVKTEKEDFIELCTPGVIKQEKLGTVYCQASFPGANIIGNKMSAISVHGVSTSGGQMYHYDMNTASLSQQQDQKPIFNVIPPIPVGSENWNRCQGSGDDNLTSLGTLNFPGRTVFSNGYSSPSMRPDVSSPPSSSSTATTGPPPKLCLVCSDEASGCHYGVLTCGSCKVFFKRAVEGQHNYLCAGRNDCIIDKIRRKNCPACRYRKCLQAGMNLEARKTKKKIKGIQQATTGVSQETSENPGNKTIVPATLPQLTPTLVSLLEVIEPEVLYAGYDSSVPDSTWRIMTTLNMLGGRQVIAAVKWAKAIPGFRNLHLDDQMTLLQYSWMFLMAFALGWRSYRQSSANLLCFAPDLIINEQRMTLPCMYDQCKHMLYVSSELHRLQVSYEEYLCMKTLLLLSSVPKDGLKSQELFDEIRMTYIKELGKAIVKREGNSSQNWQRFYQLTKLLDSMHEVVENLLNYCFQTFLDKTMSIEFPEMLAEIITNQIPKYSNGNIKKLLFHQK
The nature of assay [9]: qHTS Assay for Identification of Small Molecule Agonists for Hypoxia Response Element Signaling Pathway (AID 914; active = well fitted activation curve with a large enough effect in the signal ratio, with a control signal flat, not every such curve was filed as active; the % refers to the signal ratio; also: potency is read from the fitted curve at half-maximal effect). Particulars: ME-180 (cervical carcinoma) HRE-bla reporter, beta-lactamase ratio, CoCl2, 17 h; activation: active compounds read high. In short, it runs like this:
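In Opti-MEM containing 0.5% dialyzed FBS and 10 mM HEPES, ME-180 HRE-bla cells received a compound titration and EC50 CoCl2. They were incubated 17 hours, then CCF4-loaded 2.5 hours at room temperature before ratio reading.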

Assay [10] concerns the target Rap guanine nucleotide exchange factor 3 (Homo sapiens) (UniProt O95398). Description: Counterscreen qHTS for agonist of cAMP-regulated guanine nucleotide exchange factor 3 (EPAC1) (AID 1645889). Also: % of control where 0% means no effect; nearly all actives have a fitted effect of over 40% in size. The gist of the method: as §1
On the technique in general: A counterscreen serves to expose hits that act by an unwanted route or on another target.

For assay [11], the target named is Lysosomal acid glucosylceramidase (Homo sapiens) (UniProt P04062). Description: Glucocerebrosidase-p2 (AID 348; in the data active = potency below about 10 µM; also: potency is read from the fitted curve at half-maximal effect). Particulars: purified GBA, blue fluorogenic substrate, 40 min. The gist of the method: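 Normal human glucocerebrosidase (0.2 nM) with blue fluorogenic substrate (80 uM final) in citrate/phosphate pH 5.9 with 10mM sodium taurocholate, 0.01% tween-20; 40 min RT, NaOH/glycine stop; fluorescence Ex 365/Em 440; AC50 from a titration from 0.6 nM upwards.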

Assay [12] is described as follows: AP1 Signaling Pathway (AID 357; active = well fitted curve in either direction with a large enough effect, not every such curve was filed as active; also: % is scaled to controls: 0 for no effect and ±100 for the full control effect). In short, it runs like this:
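AP-1-bla ME-180 cells with beta-lactamase reporter under AP-1 response element, stimulated with EC50 EGF; compounds titrated, 5 hours at 37 degrees Celsius. CCF4 read at 460/530 nm ratio; positive and negative modulators judged by AC50.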

Assay [13] has as its target Cytochrome P450 1A2 (Homo sapiens) (UniProt P05177). Description: p450-cyp1a2 (AID 410; calls by dose curve; also: potency is read from the fitted curve at half-maximal effect). In short, it runs like this: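 Read-out is luminescence from luciferin produced by CYP1A2 demethylation of Luciferin-ME (100uM, at Km). Detection reagent stopped the 60 min NADPH-dependent reaction; signals were normalized to 57 uM furafylline.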
Assay [14] can be described thus: Stat Signaling Pathway (AID 446; active = well fitted curve in either direction with a large enough effect, not every such curve was filed as active;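 also: ME-180 cervical cancer cells given 40 pM IL-6 alongside compound; SIE-controlled beta-lactamase reporter measured as 460/530 nm FRET emission ratio; % is scaled to controls: 0 for no effect and ±100 for the full control effect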). The gist of the method: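 Normalization used AC90 stimulation (300 pM IL-6) and AC90 inhibition (125 nM pan-JAK inhibitor at 40 pM IL-6). The underlying signal is SIE-driven beta-lactamase in ME-180 cells after 5 h IL-6 exposure with compound.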
In assay [15] the target is Glucocorticoid receptor (Homo sapiens) (UniProt P04150). Description: GR-EFC Redistribution (AID 451; calls by dose curve; also: potency is read from the fitted curve at half-maximal effect). The note with it: CHO-K1 GR-EFC translocation, beta-gal luminescence, 2 h. The gist of the method:
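CHO-K1 cells expressing nuclear EA and GR-ED fragments of b-gal; compounds titrated up to 46 uM final, 2 h at 37 C. GR nuclear translocation read as complemented b-gal luminescence after 1 h RT detection.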

Assay [16] concerns the target Mitogen-activated protein kinase 10 (Mus musculus) (UniProt Q61831). Description: JNK3 AlphaScreen Assay (AID 530; active = well fitted curve in either direction with a large enough effect, not every such curve was filed as active;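 also: kinase came from lysate of stimulated human HepG2 cells; signal reports phosphorylation of biotinylated GST-cJun 1-79 at Ser73 with 10 µM ATP; % is scaled to controls: 0 for no effect and ±100 for the full control effect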). In short, it runs like this: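 HepG2 lysate (IL-1b/TNFa pre-activated) + biotin-GST-cJun 1-79 + anti-pSer73 cJun; cpd titration, 15 min RT; ATP 10 uM start; Tris pH 7.6, MgCl2, DTT, vanadate; beads in EDTA buffer; AlphaScreen.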
A general note: Alpha assays give light when donor and acceptor beads are brought close together.

Assay [17] concerns the target 3',5'-cyclic-AMP phosphodiesterase 4B (Homo sapiens) (UniProt Q07343). In words: qHTS Assay for Inhibitors of PDE-IV (AID 607; active = well fitted activation curve with a large enough effect in the main read-out, with a control signal flat, not every such curve was filed as active; also: % of control where 0% means no effect). The gist of the method: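 HEK293 ACTOne cells with CNG channel (1000/well), endogenous PDE4; membrane potential dye, compounds up to 22.9 uM final. Fluorescence Ex 535/Em 590; RO 20-1724 (100 uM final) as reference.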

Chain of Tyrosyl-DNA phosphodiesterase 1 (Homo sapiens) (Q9NUW8 whole entry, looked up): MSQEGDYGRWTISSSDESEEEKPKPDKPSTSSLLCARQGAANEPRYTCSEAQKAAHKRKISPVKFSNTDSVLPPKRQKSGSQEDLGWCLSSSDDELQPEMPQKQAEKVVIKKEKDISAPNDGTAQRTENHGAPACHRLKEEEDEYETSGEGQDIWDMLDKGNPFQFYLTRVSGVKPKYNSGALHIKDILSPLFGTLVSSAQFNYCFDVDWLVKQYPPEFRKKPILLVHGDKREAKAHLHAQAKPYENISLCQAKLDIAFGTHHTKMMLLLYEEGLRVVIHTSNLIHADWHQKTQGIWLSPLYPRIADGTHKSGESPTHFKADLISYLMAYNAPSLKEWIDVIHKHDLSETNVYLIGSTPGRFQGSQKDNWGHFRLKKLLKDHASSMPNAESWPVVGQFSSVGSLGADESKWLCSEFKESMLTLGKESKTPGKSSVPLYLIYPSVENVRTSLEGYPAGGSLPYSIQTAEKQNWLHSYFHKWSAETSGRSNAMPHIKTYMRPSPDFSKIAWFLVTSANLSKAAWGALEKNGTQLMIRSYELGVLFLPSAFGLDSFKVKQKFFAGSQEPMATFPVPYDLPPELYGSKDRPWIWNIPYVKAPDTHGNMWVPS
Chain of Rap guanine nucleotide exchange factor 4 (Homo sapiens) (Q8WZA2 whole entry, looked up): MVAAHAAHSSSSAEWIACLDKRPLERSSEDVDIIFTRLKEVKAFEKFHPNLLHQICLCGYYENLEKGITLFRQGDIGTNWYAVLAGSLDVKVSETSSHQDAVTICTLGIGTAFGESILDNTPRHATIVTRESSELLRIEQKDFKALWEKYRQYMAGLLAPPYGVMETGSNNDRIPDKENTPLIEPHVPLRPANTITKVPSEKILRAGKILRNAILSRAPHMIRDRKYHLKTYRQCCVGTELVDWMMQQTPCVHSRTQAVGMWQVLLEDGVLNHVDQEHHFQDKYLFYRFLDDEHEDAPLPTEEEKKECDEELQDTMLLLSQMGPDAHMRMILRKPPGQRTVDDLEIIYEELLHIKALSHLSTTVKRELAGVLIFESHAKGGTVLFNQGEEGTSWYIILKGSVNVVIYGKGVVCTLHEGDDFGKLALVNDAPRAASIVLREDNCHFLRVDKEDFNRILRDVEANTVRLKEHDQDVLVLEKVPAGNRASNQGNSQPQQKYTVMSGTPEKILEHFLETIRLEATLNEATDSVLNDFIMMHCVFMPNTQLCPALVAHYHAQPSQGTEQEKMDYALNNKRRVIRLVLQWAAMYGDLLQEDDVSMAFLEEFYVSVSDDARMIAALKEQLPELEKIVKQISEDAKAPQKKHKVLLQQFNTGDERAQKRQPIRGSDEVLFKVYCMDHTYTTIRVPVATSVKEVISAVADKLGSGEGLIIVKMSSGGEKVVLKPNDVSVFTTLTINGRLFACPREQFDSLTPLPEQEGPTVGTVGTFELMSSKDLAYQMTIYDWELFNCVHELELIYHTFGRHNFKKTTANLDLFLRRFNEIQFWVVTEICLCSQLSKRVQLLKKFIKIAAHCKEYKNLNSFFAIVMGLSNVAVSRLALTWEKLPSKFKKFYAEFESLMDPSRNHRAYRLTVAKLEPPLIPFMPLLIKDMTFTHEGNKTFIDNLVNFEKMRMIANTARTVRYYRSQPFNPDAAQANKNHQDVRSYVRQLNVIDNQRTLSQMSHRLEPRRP
Chain of 3',5'-cyclic-AMP phosphodiesterase 4B (Homo sapiens) (Q07343 whole entry, looked up): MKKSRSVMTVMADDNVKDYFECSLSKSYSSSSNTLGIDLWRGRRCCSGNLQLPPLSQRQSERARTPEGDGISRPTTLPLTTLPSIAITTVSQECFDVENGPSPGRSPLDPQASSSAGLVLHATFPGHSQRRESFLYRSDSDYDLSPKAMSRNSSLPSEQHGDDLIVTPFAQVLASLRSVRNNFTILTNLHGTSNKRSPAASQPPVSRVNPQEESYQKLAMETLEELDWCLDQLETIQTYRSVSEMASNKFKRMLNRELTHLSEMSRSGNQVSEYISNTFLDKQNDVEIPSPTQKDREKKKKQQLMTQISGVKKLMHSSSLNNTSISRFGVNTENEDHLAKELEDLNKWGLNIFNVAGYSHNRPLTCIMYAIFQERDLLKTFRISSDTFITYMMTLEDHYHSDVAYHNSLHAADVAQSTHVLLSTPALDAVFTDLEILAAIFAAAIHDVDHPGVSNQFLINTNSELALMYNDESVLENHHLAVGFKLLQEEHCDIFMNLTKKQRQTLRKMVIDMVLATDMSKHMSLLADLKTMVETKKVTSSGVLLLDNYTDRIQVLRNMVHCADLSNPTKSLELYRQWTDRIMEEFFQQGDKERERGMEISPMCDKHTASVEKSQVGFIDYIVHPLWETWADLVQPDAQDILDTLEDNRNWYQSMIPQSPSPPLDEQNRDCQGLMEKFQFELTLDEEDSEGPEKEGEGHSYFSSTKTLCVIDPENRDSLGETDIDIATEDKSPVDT
Chain of Cytochrome P450 1A2 (Homo sapiens) (P05177 whole entry, looked up): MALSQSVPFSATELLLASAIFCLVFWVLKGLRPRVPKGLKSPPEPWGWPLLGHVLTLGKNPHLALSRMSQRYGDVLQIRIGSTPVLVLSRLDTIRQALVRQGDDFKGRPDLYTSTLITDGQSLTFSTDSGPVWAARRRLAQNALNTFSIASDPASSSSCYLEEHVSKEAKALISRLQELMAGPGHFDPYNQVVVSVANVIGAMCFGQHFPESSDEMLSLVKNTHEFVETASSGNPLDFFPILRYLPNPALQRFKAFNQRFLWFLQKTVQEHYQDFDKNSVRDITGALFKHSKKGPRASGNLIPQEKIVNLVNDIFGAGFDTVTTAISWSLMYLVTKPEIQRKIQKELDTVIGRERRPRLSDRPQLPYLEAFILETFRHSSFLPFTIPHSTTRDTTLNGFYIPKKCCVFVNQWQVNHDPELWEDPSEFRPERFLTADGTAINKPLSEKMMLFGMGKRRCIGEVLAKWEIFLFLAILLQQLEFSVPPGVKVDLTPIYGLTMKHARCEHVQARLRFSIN

`Cn1cccc1/C=C1\C(=O)NC(=O)N(Cc2ccco2)C1=O`: the Potency in assay [1] is 14.1 µM (active). Besides, the Potency result in [2] was “inactive”. Further, the activation in [3] is 8.15% [at 17.1 µM, percent relative to cAMP agonist control] (inactive). Further, the activity change, negative = inhibition in assay [4] is -7.91% [at 12.7 µM] (inactive); in assay [5], -2.64% [at 30.8 µM] (inactive).

Regarding `CCCCNC(=O)c1c(N)n(CCCOC)c2nc3ccccc3nc12`, the Potency entry in assay [2] and in assay [3] was “inactive” throughout. For the same compound, in [5], the result was inactive.

Consider `CCn1c(O)c(C=Nc2ccc(N3CCOCC3)cc2)c(=O)n(CC)c1=S`, for which the results for the Potency in assay [6] and in assay [3] were 9.19 µM (active) and 112 µM (active), respectively. Besides, the Potency entry in assay [2] and in [4] was “inactive” in each case. Moreover, the compound was classed as inactive in assay [5].

On to `Cc1cccc(CN2C(=O)CN=C(c3ccccc3)c3ccccc32)c1`, for which the Potency result in [3] was “inactive”. Also, the activity change, negative = inhibition in [4] was 15.3% [at 12.7 µM] (inactive). Moreover, in assay [5], the compound was called inactive.

Regarding `NC(=O)c1ccc(N=Cc2c(O)n(Cc3ccco3)c(=O)[nH]c2=O)cc1`, the Potency in [1] is 14.1 µM (active). Further, the Potency result in assay [2], in [3] and in assay [4] was “inactive” in each case. Moreover, the call in assay [5] was inactive.

For the compound `Nc1c(C(=O)NCc2ccco2)c2nc3ccccc3nc2n1Cc1ccc(F)cc1`, the activity change, negative = inhibition in assay [7] (at 17.2 µM (top of the series)) was 108% [activator] (active). Further, the Potency in assay [8] is > 20.6 µM (inactive); in assay [9], 7.94 µM (active). The Potency result in [2], in assay [3], in assay [4] and in [10] was “inactive” throughout. Besides, the result in assay [5] was inactive.

As to `O=C1NC(=S)NC(=O)C1=Cc1cccc2cc3ccccc3cc12`, the Potency in assay [11] is > 11.4 µM (inactive); in [13] it was 0.398 µM (active); in assay [8], > 46 µM (inactive); in [15], > 9.22 µM (inactive). Further, the result in [12], in [14] and in assay [5] was inactive. Further, the values for the activity change, negative = inhibition in [7] (at 7.69 µM (top of the series)) and in assay [16] were -8.51% (inactive) and -7.37% [at 11.4 µM] (inactive), respectively. Also, the Potency result in assay [17], in assay [2] and in [3] was “inactive” each time.

With `CN1CCN2c3ccc(N)cc3CC3(C(=O)NC(=O)NC3=O)C2C1` (stereo unspecified), the Potency in assay [1] was 14.1 µM (active). Further, the Potency entry in assay [2], in [4] and in assay [10] was “inactive” in each case. The call in assay [5] was inactive.

`CCOC(=O)[C@]12Cc3cc(OC)ccc3[C@H]1N(C1CCCCC1)C(=O)c1ccccc12`: the Potency entry in [2] and in assay [3] was “inactive” each time. In assay [5], the result was inactive.

As to `Cc1ccc(N)c(C(=O)c2ccc(Br)cc2)c1`, the Potency entry in assay [2] and in assay [4] was “inactive” throughout. Also, the call in [5] was inactive.

With `Cc1oc(-c2ccccc2)nc1CN1C(=O)CN=C(c2ccccc2)c2ccccc21`, the Potency result in assay [2] is “inactive”. The activation in assay [3] was 7.27% [at 17.1 µM, percent relative to cAMP agonist control] (inactive); in assay [10], 28.8% [at 30.8 µM] (inactive). In [5], the activity change, negative = inhibition was -7.89% [at 30.8 µM] (inactive).

Values taken from PubChem BioAssay (NCATS).
